Compound activity deposited in PubChem by Broad Institute.
Hits are enriched below; roughly 4% of the tested compounds scored in any of these assays.
EBV LMP1 NFkB – inhibitors of Epstein-Barr LMP1-induced NF-kappaB reporter; LMP1-induced NF-kappaB luciferase reporter cells, luminescence; inhibition, % at 12.5 µM; 350,000 compounds, 0.69% hits; in the data active = inhibition above about 41%; inconclusive = no clear call, values can overlap the other calls
esBAF inh – SWI/SNF esBAF complex inhibition; mouse ES cells, Bmi1-luciferase knock-in reporter, 24 h; 100% = twice the neutral-well signal; reporter increase, % at 12.5 µM; 350,000 compounds, 2% hits; AID 602393; in the data active = activation above about 40%; inconclusive = no clear call, values can overlap the other calls;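 note: a rise in the Bmi1 reporter signal indicates esBAF inhibition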
Wnt bcat act – activates Wnt/beta-catenin signaling in a reporter cell assay. activation, % at 9.35 µM. activator, plate reader. 300,000 compounds, 1.2% hits; in the data active = activation above about 30%, passing the limit was not always enough; inconclusive = no clear call, values can overlap the other calls
MITF act – MITF TRPM1 promoter activation in melanoma cells; activation, % at 12.5 µM; AID 588334; 300,000 compounds, 0.75% hits; SK-MEL-5 TRPM1-promoter luciferase, 24 h; % of positive control, neutral wells = 0;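 active = mean activation of at least 80% with every replicate also reaching 80%; inconclusive = mean reaches 80% but some replicate falls short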
MITF TRPM1 inh – MITF TRPM1 promoter inhibition in SK-MEL-5 cells. SK-MEL-5 TRPM1 promoter luciferase, 24 h. inhibition, % at 12.5 µM. 330,000 compounds, 0.83% hits;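 active = mean inhibition across replicates of 60% or more, whatever share of single replicates reaches that level; inconclusive = some that reach 60%, reason not given; inactive = mean inhibition across replicates below 60%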
C2C12 statin – protects C2C12 myotubes from simvastatin toxicity | ATP luminescence, 48 h; scaled: DMSO 0, geranylgeraniol control 100 | rescue of ATP level, % at 7.49 µM | AID 602340 | 330,000 compounds, 0.78% hits;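 active = mean ATP rescue above about 67%, or every replicate alone reaching that limit, limit read from the data, passing the limit was not always enough; inconclusive = no clear call, values can overlap the other calls; inactive = mean under the limit and some replicate under it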;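 note: myotubes were challenged with 10 µM simvastatin during compound exposure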
A number is an active result; - = inactive; ? = inconclusive; . = no result shown.

SMILES | EBV LMP1 NFkB | esBAF inh | Wnt bcat act | MITF act | MITF TRPM1 inh | C2C12 statin
CSc1nnc(-c2ccccc2)c(=O)[nH]1 | - | - | - | - | - | 96.7
C/C=C/c1ccc([C@@H]2[C@@H](CO)N(C(C)=O)[C@@H]2CN(C)C(=O)c2ccccn2)cc1 | . | - | . | . | . | -
CC(C)(C)C(=O)OCc1nc(-c2ccc(F)cc2)cs1 | - | ? | - | 110 | - | -
Cc1c(C(=O)Nc2ccccc2)cnn1-c1ccccc1 | - | . | 63 | - | - | .
O=c1c(C(c2ccc(Br)cc2)c2c(O)nc3n(c2=O)CCS3)c(O)nc2n1CCS2 | - | - | - | - | - | -
Cc1c(CC(=O)NC(C)C)c(=O)oc2cc3c(cc12)CCC(C)(C)O3 | - | 49 | - | - | - | -
O=C(NCCc1c[nH]c2ccccc12)C(=O)Nc1ccccc1 | - | 58 | - | - | - | -
Cc1ccc(C)c(OCc2cc(C(=O)N3CCN(C(=O)c4ccco4)CC3)no2)c1 | - | 80 | - | - | - | -
COc1cccc(N(C(=O)c2cnccn2)C(C(=O)NC2CCCCC2)c2ccc(Cl)cc2)c1 (stereo unspecified) | - | . | - | - | - | .
COc1cccc(NC(=O)c2ccc3c(c2)N(C)CCS3)c1 | - | 51 | 50 | - | - | -
CC(=O)Nc1cccc(-c2csc(Nc3cc(C)ccn3)n2)c1 | - | 48.5 | - | - | - | -
CCCc1nc2ccc(Cl)cn2c1Cc1ccsc1 | . | - | - | . | . | -
Nc1nn(-c2ccccc2)c(N)c1N=Nc1ccc2c(c1)OCO2 | - | . | - | - | - | .
O=C(CCN1C(=O)/C(=C/C=C/c2ccccc2)SC1=S)Nc1nccs1 | - | - | . | - | - | -
Cc1ccc(NC(=O)C(=O)NCCc2c[nH]c3ccccc23)cc1C | - | . | - | - | - | .
C=C1C(=O)C23CCC4C(C)(C(=O)OC)CCCC4(C)C2CCC1(O)C3 (stereo unspecified) | 62 | . | - | . | 117 | .
O=C(Nc1scc(-c2ccccc2)c1C(=O)O)c1ccc(F)cc1 | - | - | - | . | - | -
Nc1nonc1-c1nc2ccccc2n1Cc1ccc(F)cc1Cl | - | - | - | - | - | 116
CCc1nc(SCC(=O)NCc2ccco2)c2c(=O)n(C)c(=O)n(C)c2n1 | - | - | - | - | - | -
COc1ccc(Cl)c(Cn2c(NCc3ccco3)nc3c2c(=O)n(C)c(=O)n3C)c1 | 56 | . | . | - | - | .
Cc1nnc(N2CCOCC2)c2nn(-c3ccccc3)c(C)c12 | - | . | - | - | - | .
O=C(N/N=C\c1ccc(F)cc1)c1csnn1 | - | 44.1 | . | - | - | -
Cc1occc1-c1nnc(SCC(=O)c2ccc(Cl)cc2)n1CC1CCCO1 (stereo unspecified) | - | - | - | - | - | 137
COc1ccc(-c2csc(Nc3ccc(C)cn3)n2)cc1OC | - | 60.6 | - | - | - | -
Nc1[nH]n(-c2ccccc2)c(=O)c1N=Nc1ccc2c(c1)OCCO2 | - | - | 34 | - | - | -
SMILES | EBV LMP1 NFkB | esBAF inh | Wnt bcat act | MITF act | MITF TRPM1 inh | C2C12 statin
Cc1ccc(C)c(OCc2cc(C(=O)N3CCN(C4CCCCC4)CC3)no2)c1 | - | - | - | . | . | -
CCOC(=O)C1(CC)NC(c2ccco2)C2C(=O)N(CC)C(=O)C21 (stereo unspecified) | - | - | - | . | - | -
O=C(Nc1cccc2ncccc12)c1ccccc1Cl | - | - | - | . | - | -
O=C(CC1CCCCC1)NCc1ccccc1Cl | - | 53 | - | - | - | -
Cc1ccc2c(C(=O)CN3CCSCC3)c(C)[nH]c2c1 | - | - | . | - | - | -
COC(=O)C1CCN(c2cc(=O)n(-c3ccccc3Cl)c(=O)[nH]2)CC1 | - | - | . | - | - | -
S=C(Nc1ccc(Br)cc1Cl)N1CCCC1 | - | ? | - | 84 | - | -
COc1ccc(CNC(=O)CSc2ncn[nH]2)cc1 | - | - | . | - | - | -
Clc1cc2nc(-c3cccnc3Cl)[nH]c2cc1Cl | - | - | 47 | 89 | - | -
CCCCN(CC)CCNC(=O)Cn1cnc2sc(C)c(S(=O)(=O)N3CCOCC3)c2c1=O | - | - | . | - | - | -
